In PubChem BioAssay AID1053143 (Broad Institute, 2014):
The campaign covered roughly 3,400 compounds. About 120 (3.5%) were called active. The rule behind the calls is not given here. A selection follows. Where a call stands in place of a potency, no number is given. Potency and affinity values are given separately.

Assay: HepG2 cell cytotoxicity, dose response, cytotoxicity control, ATP luminescence, cherry-pick, activator set 2 (AID 1053143)
Conditions: HepG2 viability, CellTiter-Glo ATP luminescence, 72 h; series mostly up to 26 µM

Compound	activity change, negative = cytotoxicity
Cn1c2nc3ccccc3c-2nc2ccccc21	inactive
CCCCOC(=O)Nc1ccc(C(=O)OC)cc1	inactive
CC1CCc2nc3sc4c(c3c(N)c2C1)CCCC4 (stereo unspecified)	inactive
COc1ccc(-c2nc3ccccc3s2)cc1NC(C)=O	inactive
O=C(Nc1nc(-c2nc3ccccc3s2)cs1)C1CC1	inactive
Cc1nn2c(=O)cc(COC(=O)c3c(F)cccc3Cl)nc2s1	inactive
COc1ccc(/C=C/c2nnc(NC(C)=O)s2)cc1	inactive
COc1cccc(C(=O)Nc2nc(C)cs2)c1	inactive
Cc1csc(NC(=O)c2ccc(C)s2)n1	inactive
O=C(/C=C/c1cccs1)NCc1cccs1	inactive
O=C(Nc1ccc2c(c1)OCO2)c1ccccn1	inactive
O=C(O)c1ccc(-c2noc(-c3ccccc3Cl)n2)cc1	inactive
O=C(Nc1ccc(F)cc1)Nc1ccc2c(c1)CCC2	inactive
O=C(Nc1cccc(F)c1)Nc1ccc2c(c1)CCC2	inactive
COc1cc(/C=C/C(=O)N2C(=O)c3cccc(N)c3C2=O)cc(OC)c1OC	inactive
COc1cc(/C=C/C(=O)OCC(=O)NCCc2ccccc2)cc(OC)c1OC	inactive
Cc1cc(C(=O)COC(=O)c2ccc(O)cc2O)c(C)n1C(C)C	inactive
c1ccc(-c2csc(N3CCOCC3)n2)cc1	inactive
Nc1nc(-c2ccc3c(c2)CCO3)cs1	inactive
O=S(=O)(c1ccc(Cl)cc1)N1CCN(Cc2ccc(O)c3ncccc23)CC1	inactive
O=C(c1ccc(N2CCOCC2)cc1)c1cccs1	inactive

Compound	activity change, negative = cytotoxicity
O=c1oc2ccccc2c2c1ncn2CCN1CCOCC1	inactive
COc1cc(/C=N/Nc2ccc(Cl)c(C(=O)O)c2)ccc1OC(=O)c1cccs1	inactive
CCc1ccc(CNCCNC(=O)c2ccco2)cc1	inactive
O=c1c2ccccc2nnn1CSc1nnc2ccccn12	inactive
CCC(C)(C)c1ccc2c(c1)C(=O)c1ccccc1C2=O	inactive
O=C(O)c1ccc2c3n(nc2c1)-c1ccc(Cl)cc1CO3	inactive
COCCNC(=O)c1ccc2c3n(nc2c1)-c1ccc(C)cc1CO3	inactive
O=C(c1ccc2c3n(nc2c1)-c1ccc(Cl)cc1CO3)N1CCOCC1	inactive
O=C(NCCO)c1ccc2c3n(nc2c1)-c1ccccc1CO3	inactive
CCOC(=O)c1sc(=NC(=O)c2ccccc2Br)n(C)c1C	inactive
COc1ccc(CCC(=O)Nc2nnc(C)s2)cc1	inactive
Cc1ccc(OC(=O)c2c(C)nn(-c3ccccc3)c2C)cc1	inactive
CC(=O)Nc1ccc(-c2cc(N)n(-c3ccccc3)n2)cc1	inactive
Cc1ccc2cc(/C=C/C(=O)c3ccco3)c(Cl)nc2c1	inactive
CCOC(=O)N1N=C(CC)CC1(O)C(F)(F)F (stereo unspecified)	inactive
Cn1c(-c2ccc(F)c(F)c2)cc2onc(-c3ccccc3)c2c1=O	inactive
COC(=O)c1ccc(-c2cc3onc(-c4ccccc4)c3c(=O)n2C)cc1	inactive
CC(C)C1COC(c2cccc3ccccc23)=N1 (stereo unspecified)	inactive
CC(=O)c1ccc(NC(=O)c2ccn(C(=O)OCC(C)C)n2)cc1	inactive
CCOC(=O)c1csc(NC(=O)c2cccs2)n1	inactive
COc1ccc2cc(CCNC(=O)c3cccs3)c(=O)[nH]c2c1	inactive

Compound	activity change, negative = cytotoxicity
Cc1csc(=NC(=O)c2ccccc2)n1C	inactive
CC(C)C(=O)Nc1ccc(NC(=O)c2cc3ccccc3o2)cc1	inactive
COc1ccc2nc(NC3=NCCC3)sc2c1	inactive
CCOC(=O)c1cccc(NC(=O)c2ccc(F)cc2F)c1	inactive
CN1CCN(c2ccc(-c3ccnn3C(=O)Nc3ccccc3)cc2)CC1	inactive
CS(=O)(=O)N1CCN(c2ccc(NC(=O)c3ccc(Br)o3)cc2)CC1	inactive
Cc1ccccc1Nc1nn2c(=O)c3ccccc3nc2s1	inactive
COc1c(C(=O)NNC(=O)c2ccccc2)csc1Br	inactive
Oc1c(/C=N/c2ccccn2)sc2ccccc12	inactive
CC(/C=N/Nc1nc2ccccc2[nH]1)=C\c1ccccc1	inactive
Cc1ccc(/C=C/C(=O)c2nc3ccccc3[nH]2)cc1	inactive
CC(C)C(OC(=O)C1=Cc2ccccc2OC1)C(=O)NCC1CCCO1 (stereo unspecified)	inactive
Nc1ccc(-c2nc3ccccc3s2)cn1	inactive
Cc1ccc2nc(-c3ccc(NS(=O)(=O)c4ccc(F)cc4)cc3)sc2c1	inactive
COc1ccc(OCc2cc(C(=O)N3CCOCC3)no2)c(Cl)c1	inactive
O=c1cccc2n1Cc1cc3ccccc3nc1-2	inactive
COc1ccc(C(=O)COC(=O)c2sccc2C)cc1OC	inactive
O=C(Nc1ccc(C(=O)c2ccccc2)cc1)c1ccccc1	inactive
O=C(Nc1ccc(NC(=O)C2CC2)cn1)c1ccccc1Cl	inactive
Nc1ccccc1N=Nc1ccccc1N	inactive
CC(C)(C)OC(=O)N/N=C\C=C\c1ccc2c(c1)OCO2	inactive

Compound	activity change, negative = cytotoxicity
CCc1ccc(NC(=O)C(=O)c2ccccc2NC(C)=O)cc1	inactive
COc1ccc(NC(=O)N2CCCc3ccccc32)cc1	inactive
O=C(Nc1ccc2c(c1)OCO2)N1CCCc2ccccc21	inactive
O=C(Nc1ccc(NC(=O)C2CCCCC2)nc1)c1cccs1	inactive
COc1ccc(NC(=O)/C(=C\c2ccc3c(c2)OCO3)NC(C)=O)cc1	inactive
COc1ccc2c(c1)CCC1C2=NN(/C(C)=C\C(C)=O)C1c1ccc(F)cc1 (stereo unspecified)	inactive
CCN(CC)c1cc(C)c(C#N)c2nc3ccccc3n12	inactive
c1ccc(-c2ccc3ccccc3n2)cc1	inactive
O=C(c1cccs1)N1CCN=C1SCc1ccc(F)cc1	inactive
COc1ccc(-c2cn(Cc3ccc(C(=O)c4ccccc4)cc3)nn2)cc1	inactive
O=C(N/N=C/c1ccc(Br)cc1)c1ccc(Br)o1	inactive
CCc1ccc2cc3c(cc2n1)C(=O)c1ccccc1-3	inactive
COc1ccc(NC(=O)Nc2ccc(F)c(Cl)c2)cc1	inactive
O=C(Nc1ccc(F)c(Cl)c1)c1ccccc1	inactive
COc1ccccc1NC(=O)CCC(=O)Nc1nnc(C2CCCCC2)s1	inactive
COc1cccc(C=Cc2nccc3ccccc23)c1OC	inactive
O=C1c2ccccc2C(=O)C1c1ccnc2ccccc12	inactive
C=CCSc1nc2c(cnn2-c2ccccc2)c(=O)n1N	inactive
